The whole screen tested about 1,100 compounds, of which about 350 (32%) were called active. The rule behind the calls is not given here. Not all results are given here. Entries that show only a call come without a potency. Potency and affinity values are given separately.

This assay is described as follows: viability loss in CEM21 cells – cell-based, CellTiter-Glo luminescence, cherry-picked, cytotoxicity control for viral fusion inhibitor project, dose response (AID 652042). The note with it: CellTiter-Glo ATP luminescence, 24 h; series mostly up to 35 µM. (In general: ATP-based viability assays read luminescence as a measure of living cells.)
As for `COc1ccc(S(=O)(=O)N2CCCCC2)cc1NC(=O)Cc1sc(C)nc1-c1ccc(F)cc1`, the activity change, negative = cytotoxicity result is “inactive”.

With `COc1ccc(S(=O)(=O)N2CCCCC2)cc1NC(=O)CCCOc1ccc(C)cc1`, the activity change, negative = cytotoxicity result is “inactive”.

For the molecule `COc1ccc(NC(=O)c2cc(CC(C)C)nc3ccccc23)cc1`, the activity change, negative = cytotoxicity result is “inactive”.

Take `CC[C@@]12C(=O)N(c3cccc(F)c3)C(=O)N1[C@H](c1ccc(Cl)cc1)[C@@H]1C(=O)N(C3CCCCC3)C(=O)[C@@H]12`: the activity change, negative = cytotoxicity result is “inactive”.

Turning to `Nc1ccc(-c2nc3ccc(C(=O)O)cc3s2)cc1`, the activity change, negative = cytotoxicity entry is “inactive”.

Regarding `COc1ccccc1CNC(=O)C[C@H]1C[C@@H]2c3cc(NC(=O)c4cccnc4)ccc3O[C@@H]2[C@@H](CO)O1`, the activity change, negative = cytotoxicity result is “inactive”.

`COC(=O)c1c(C)oc(C)c1S(=O)(=O)NC(c1ccccc1)c1ccccc1`: the activity change, negative = cytotoxicity entry is “inactive”.

For the molecule `Cc1cc(C)n2nc(NCc3cccc(Br)c3)nc2n1`, the activity change, negative = cytotoxicity entry was “inactive”.

In the case of `COc1ccc(Nc2c(CCc3ccccc3)nc3nc(C)cc(C)n23)cc1`, the activity change, negative = cytotoxicity result was “inactive”.

On to `Cc1cc(Oc2ccc(C#N)cc2)nc(NCc2ccccc2)n1`, for which the activity change, negative = cytotoxicity entry is “inactive”.

With `CCOc1ccc(C(C)=O)cc1COC(=O)c1ccccc1C(=O)N(C)Cc1ccccc1`, the activity change, negative = cytotoxicity result was “inactive”.

For the molecule `Clc1ccc(OCCN2CCN(c3ncnc4sccc34)CC2)cc1`, the activity change, negative = cytotoxicity result is “inactive”.

`Cc1ccc(Cn2ncc3c(N4CCN(c5ccc(C)cc5)CC4)ncnc32)cc1`: the activity change, negative = cytotoxicity entry was “inactive”.

Turning to `O=C(COC(=O)c1cccc(S(=O)(=O)N2CCOCC2)c1)NCc1ccccc1`, the activity change, negative = cytotoxicity result is “inactive”.

`CSc1ncccc1C(=O)OCC(=O)Nc1ccc(C)c(S(=O)(=O)N2CCOCC2)c1`: the activity change, negative = cytotoxicity result is “inactive”.

As to `COc1ccc(S(=O)(=O)Nc2ccc3c(c2)CC(=O)N([C@H](C)CO)C[C@H](C)[C@H](CN(C)S(=O)(=O)c2ccccc2)O3)cc1`, the activity change, negative = cytotoxicity result is “inactive”.

For the molecule `Cc1noc(C)c1S(=O)(=O)N(C)C[C@H]1Oc2ccc(NC(=O)Nc3ccccc3)cc2CC(=O)N([C@H](C)CO)C[C@H]1C`, the activity change, negative = cytotoxicity entry was “inactive”.

Turning to `C=CC[n+]1c(-c2ccc(OC)c(OC)c2)csc1NNC(=O)Nc1ccccc1`, the activity change, negative = cytotoxicity result was “inactive”.

With `C=C1CCN([C@@H](CC(C)C)C(=O)Nc2ccc(OC)cc2)S(=O)(=O)c2ccccc21`, the activity change, negative = cytotoxicity result is “inactive”.

For the molecule `Cc1nn(C)c(Cl)c1NC(=O)OCc1ccc(Cl)cc1Cl`, the activity change, negative = cytotoxicity entry is “inactive”.

On to `O=C(Nc1ccc(Cl)cn1)C1CCCN1S(=O)(=O)c1cccc2ccccc12` (stereo not drawn), for which the activity change, negative = cytotoxicity entry was “inactive”.

Regarding `CNc1nc2c(c(=O)n(C)c(=O)n2C)n1Cc1ccccc1`, the activity change, negative = cytotoxicity entry was “inactive”.

Turning to `CC(Cl)=CCn1c(NCCc2ccccc2)nc2c1c(=O)n(C)c(=O)n2C`, the activity change, negative = cytotoxicity entry was “inactive”.

For `O=C(N[C@@H]1CC[C@H](CCNS(=O)(=O)c2ccc(F)cc2)O[C@@H]1CO)C1CC1`, the activity change, negative = cytotoxicity entry is “inactive”.

With `CCOC(=O)C1CCCN(Cc2nc(N)nc(Nc3ccc(OC)cc3)n2)C1` (stereo not drawn), the activity change, negative = cytotoxicity entry is “inactive”.

As for `O=C(CN1C(=O)c2ccccc2S1(=O)=O)c1ccccc1Cl`, the activity change, negative = cytotoxicity entry is “inactive”.

Take `C[C@@H]1CN([C@H](C)CO)C(=O)c2cccc(NS(=O)(=O)c3ccc(F)cc3)c2O[C@@H]1CN(C)Cc1ccc(C(F)(F)F)cc1`: the activity change, negative = cytotoxicity entry is “inactive”.

For `C[C@H](CO)N1C[C@H](C)[C@H](CN(C)S(=O)(=O)c2ccc(F)cc2)Oc2ccc(NS(=O)(=O)c3ccccc3)cc2CC1=O`, the activity change, negative = cytotoxicity result is “inactive”.

`C[C@H](CO)N1C[C@H](C)[C@H](CN(C)S(=O)(=O)c2ccccc2)Oc2ccc(NS(=O)(=O)c3ccc(F)cc3)cc2CC1=O`: the activity change, negative = cytotoxicity result is “inactive”.

`C[C@@H]1CN([C@H](C)CO)C(=O)c2cccc(NS(=O)(=O)c3ccc(Cl)cc3)c2O[C@H]1CN(C)CC1CCCCC1`: the activity change, negative = cytotoxicity result is “inactive”.

As to `C[C@H]1CN([C@@H](C)CO)C(=O)c2cccc(NS(=O)(=O)c3ccc(Cl)cc3)c2O[C@@H]1CN(C)Cc1ccc(C(F)(F)F)cc1`, the activity change, negative = cytotoxicity entry was “inactive”.

As to `C[C@H](CO)N1C[C@H](C)[C@H](CN(C)C(=O)Nc2ccccc2)Oc2c(NS(=O)(=O)c3ccc(F)cc3)cccc2C1=O`, the activity change, negative = cytotoxicity entry was “inactive”.

For the molecule `Cc1ccc(S(=O)(=O)Nc2ccc3c(c2)CC(=O)N([C@H](C)CO)C[C@H](C)[C@H](CN(C)S(=O)(=O)c2ccccc2)O3)cc1`, the activity change, negative = cytotoxicity entry is “inactive”.

With `C[C@H]1CN([C@@H](C)CO)C(=O)c2cc(NS(C)(=O)=O)ccc2O[C@@H]1CN(C)Cc1ccc(Cl)c(Cl)c1`, the activity change, negative = cytotoxicity result was “inactive”.

On to `Clc1ccc2c(c1)C(C1=NCCN1)c1ccccc1CS2` (stereo not drawn), for which the activity change, negative = cytotoxicity result is “inactive”.

`C[C@@H]1CN([C@@H](C)CO)C(=O)c2cc(NC(=O)c3ccccc3)ccc2O[C@@H](C)CCCCO[C@H]1CN(C)Cc1ccc(C(=O)O)cc1`: the activity change, negative = cytotoxicity result is “inactive”.

For `Cc1cc(C)c(S(=O)(=O)N2CCCCC2)cc1N(C)S(=O)(=O)c1ccc(Cl)cc1`, the activity change, negative = cytotoxicity result is “inactive”.

In the case of `CC1CCC(NC(=O)CCn2ccc3cc(S(=O)(=O)N4CCCC4)ccc32)CC1` (stereo not drawn), the activity change, negative = cytotoxicity entry is “inactive”.

For the molecule `CC(=O)C1=C(C)N(Cc2ccc(Br)cc2)C(=S)NC1c1cccc(Cl)c1` (stereo not drawn), the activity change, negative = cytotoxicity result was “inactive”.

As to `COc1ccc(C2=Nn3c(nnc3-c3ccncc3)SC2)cc1`, the activity change, negative = cytotoxicity entry is “inactive”.

`C=CCN(Cc1ccc(OC)c(OC)c1)C(=O)c1cc2cc(F)ccc2[nH]1`: the activity change, negative = cytotoxicity result was “inactive”.

As for `COc1cccc(NC(=O)Nc2cccc(C(=O)O)c2)c1`, the activity change, negative = cytotoxicity result is “inactive”.

On to `COc1ccc(-c2noc(CCCC(=O)O)n2)cc1`, for which the activity change, negative = cytotoxicity entry is “inactive”.

Take `CN(C)c1ccc(O)c2c1CC1CC3[C@@H](N(C)C)C(=O)C(C(N)=O)=C(O)[C@]3(O)C(=O)C1=C2O` (stereo partly drawn): the activity change, negative = cytotoxicity entry is “inactive”.

Consider `CC1(C)CC2CC(C)(CN2S(=O)(=O)c2cccc(C(=O)OCC(=O)NC(N)=O)c2)C1` (stereo not drawn), for which the activity change, negative = cytotoxicity result was “inactive”.

As for `COc1ccccc1C(=O)NC(CCSC)C(=O)N1CCN(C/C=C/c2ccccc2)CC1` (stereo not drawn), the activity change, negative = cytotoxicity result is “inactive”.

For `CCCCCn1c(=O)[nH]c2cc(C(=O)N3CCN(Cc4ccc5c(c4)OCO5)CC3)ccc2c1=O`, the activity change, negative = cytotoxicity entry is “inactive”.

`COCCn1c(=S)[nH]c2cc(C(=O)N3CCN(Cc4ccc5c(c4)OCO5)CC3)ccc2c1=O`: the activity change, negative = cytotoxicity entry is “inactive”.

`NC(=O)c1sc2nc3c(c(-c4cccs4)c2c1N)CCCCC3`: the activity change, negative = cytotoxicity entry was “inactive”.

With `Cc1ccc(S(=O)(=O)N(C)C[C@@H]2Oc3ccc(NS(=O)(=O)c4c(C)noc4C)cc3CC(=O)N([C@H](C)CO)C[C@@H]2C)cc1`, the activity change, negative = cytotoxicity entry is “inactive”.

`C[C@H](CO)N1C[C@H](C)[C@H](CN(C)S(=O)(=O)c2ccccc2)Oc2ncc(/C=C/c3ccccc3)cc2C1=O`: the activity change, negative = cytotoxicity result was “inactive”.

For `C[C@H]1CN([C@@H](C)CO)C(=O)c2c(c3ccccc3n2C)-c2ccccc2CO[C@H]1CN(C)C(=O)CCC(F)(F)F`, the activity change, negative = cytotoxicity entry is “inactive”.

With `CCOC(=O)[C@@H]1[C@H]2COc3ccc(Br)cc3[C@@H]2N2C(=O)N(c3ccccc3)C(=O)[C@@]12C`, the activity change, negative = cytotoxicity result is “inactive”.

For the origin of these results see PubChem BioAssay AID652042 (Broad Institute, 2013).
